# Measured values published in PubChem BioAssay AID492952 (Southern Research Specialized Biocontainment Screening …, 2010).
# Out of some 2,300 compounds screened, about 1,500 (65%) were called active. So high a share suggests a set chosen from earlier hits. The list shows a part of the results. Potency and affinity values are given separately. Values without a mark were called inactive. No rule for the calls is given here.
# Assay: replicating M. tuberculosis growth inhibition, dose response, non-replicating M. tuberculosis project, H37Rv (AID 492952);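 also: Mycobacterium tuberculosis grown in culture; growth inhibition read after a week of incubation; 0% = bacteria alone untreated and 100% = bacteria with high antibiotic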
# Settings: series mostly up to 50 µM; inhibition: at the top concentration
row,Structure (SMILES),inhibition [%]
1,O=C(Nc1ccccc1F)c1ccc(Br)o1,-3.44
2,Cc1ccc(CCC(=O)Nc2ccccc2F)s1,18.7
3,NC(=O)C1CCN(C2CC(=O)NC2=O)CC1 (stereo unspecified),-5.72
4,COc1ccc(OCCSc2nnc(Cc3cccc4ccccc34)n2N)cc1,-6.56
5,N/C(=N\OC(=O)c1cccs1)c1ccccc1,2.45
6,CC1(C)CC(=O)C(C2NCCc3ccccc32)=C(O)C1 (stereo unspecified),4.03
7,O=C(Nc1ccccc1F)c1ccc(CSc2ccccc2)o1,-1.3
8,Cc1cc(C(=O)NNc2cc(Cl)ccc2Cl)no1,7.55
9,CCCc1cc(C(=O)Nc2cccc(C(C)=O)c2)no1,-0.8
10,O=C(CN1CCC(Cc2ccccc2)CC1)NC(=O)NC1CCCCC1,7.51
11,C[C@@H]1CN=C2N(CCNC(=O)CCC3CCCCC3)[C@H](Cc3ccc(O)cc3)CN21,6.51
12,CC(C)[C@H]1CN=C2N(C[C@H](C)NC(=O)CCC3CCCCC3)[C@H](Cc3ccc(O)cc3)CN21,0.35
13,CCCC(=O)N1CCC(Cc2ccccc2)CC1,-6.45
14,COc1cc(C=O)ccc1OCCCCOc1ccccc1[N+](=O)[O-],-2.84
15,CCc1ccc(C2=C/C(=C/c3cccnc3)C(=O)O2)cc1,1.91
16,C/C(=N\Nc1ccc(Cl)cc1)c1c(O)cc(C)oc1=O,-6.6
17,CN(C)c1ccc(NC(=O)COC(=O)c2cc(Cl)ccc2[N+](=O)[O-])cc1,16.4
18,O=C(Nc1ccc([N+](=O)[O-])cc1)C1COc2ccccc2O1 (stereo unspecified),-1.93
19,O=C(Nc1ccc(Cl)cn1)C1COc2ccccc2O1 (stereo unspecified),-9.66
20,CC(C)NC(=O)C1COc2ccccc2O1 (stereo unspecified),5.57
21,O=C(Nc1cccc([N+](=O)[O-])c1)C1COc2ccccc2O1 (stereo unspecified),-1.31

row,Structure (SMILES),inhibition [%]
1,O=C(Nc1cccc(Cl)c1)C1COc2ccccc2O1 (stereo unspecified),5.4
2,Cn1cccc1/C=N\NC(=O)C1COc2ccccc2O1 (stereo unspecified),2.74
3,COc1ccc2c([N+](=O)[O-])c(N3CCCC3)[nH]c2c1,11.5
4,COc1ccc(NC(=O)COc2ccccc2)cc1Cl,20
5,COC(=O)c1cccc(NC(=O)COc2cccc([N+](=O)[O-])c2)c1,3.64
6,CN(C)S(=O)(=O)Oc1ccc(C(=O)Nc2cccc(C(F)(F)F)c2)cc1,0.37
7,C=C(C)C1Cc2cc3ccc(=O)oc3cc2O1 (stereo unspecified),-6.72
8,COCCNC(=O)CC(=O)N/N=C/c1cccc(C(=O)OC)c1,-0.54
9,O=C(CCc1c[nH]c2ccccc12)Nc1ncccc1O,4.85
10,O=C(COC(=O)CCC(=O)c1ccc(F)cc1)Nc1ccccc1,-0.44
11,COc1cccc(NC(=O)COC(=O)Cc2ccc(Br)cc2)c1,6.93
12,CC(=O)c1ccc(NC(=O)C(Cc2ccccc2)n2cccc2)cc1 (stereo unspecified),1.69
13,Cc1cc(C(=O)NNc2ccc(Cl)cc2)no1,4.74
14,Cc1ccc(CSCCNC(=O)c2cccc([N+](=O)[O-])c2)cc1,26
15,COc1ccc(NC(=O)c2cc([N+](=O)[O-])ccc2O)cc1,25.4
16,COc1ccc([C@@]2(O)c3c(ccc(CC=C(C)C)c3O)NC(=O)[C@@H]2OC)cc1,-7.91
17,CN1/C(=C\C=N\NC(=O)c2cccnc2)C(C)(C)c2ccccc21,17.1
18,C/C(CC(=O)Nc1ccc(C)c(Cl)c1)=N\NC(=O)c1ccco1,1.14
19,CCc1cccc(OCCCn2ccnc2)c1,2.96
20,O=Cc1ccc(OC2OCCOC2Oc2ccc(C=O)cc2)cc1 (stereo unspecified),0.69
21,CC1=NN(C(=O)c2ccoc2C)C(O)(C(F)(F)F)C1 (stereo unspecified),5.07

row,Structure (SMILES),inhibition [%]
1,CC1=NN(C(=O)c2ccc(Cn3nc(C)c(Br)c3C)cc2)C(O)(C(F)(F)F)C1 (stereo unspecified),-4.33
2,O=C(c1ccccc1[N+](=O)[O-])N1N=C(c2ccccc2)CC1(O)C(F)(F)F (stereo unspecified),-1.38
3,CC1=NN(C(=O)c2cc(C)nn2C)C(O)(C(F)(F)F)C1 (stereo unspecified),-3.55
4,Cc1cc(C)cc(NC(=O)COC(=O)CC2CCCC2)c1,6.23
5,O=C(CC1CCCCC1)NCc1ccccc1,-2.3
6,Cc1cc(Cl)ccc1NNC(=O)c1cccs1,28
7,CCN1CCN(Cc2cc(C(C)(C)C)c(O)c(C(C)(C)C)c2)CC1,-3.19
8,COc1cc(CNCCNC(=O)c2nonc2N)ccc1OCc1ccc(Cl)cc1,18.4
9,O=C(NNc1ccc([N+](=O)[O-])cc1)C1CC1c1ccccc1 (stereo unspecified),21.1
10,CCOc1ccc(Cn2c(=O)oc3ccccc32)cc1,4
11,Cc1cccc(OCC(O)Cn2c(=N)n(Cc3ccccc3)c3ccccc32)c1 (stereo unspecified),10.8
12,Cc1ccc(C(=O)N2N=C(CC(C)C)CC2(O)C(F)(F)F)o1 (stereo unspecified),4.03
13,O=C(C/C=N\OCc1ccc([N+](=O)[O-])cc1)Nc1ccc(Br)cc1,17.8
14,CCSc1nsc(NC(=O)Nc2ccc(F)cc2F)n1,5.85
15,C=CCc1ccc2oc(C(=O)OCC)cc(=O)c2c1O,7.41
16,CCC1(O)CC(c2ccccc2)=NN1C(=O)c1ccccc1F (stereo unspecified),6.6
17,O=Cc1ccnc(-c2ccc(OC(=O)c3ccco3)cc2)n1,1.13
18,COc1ccc(/C=N/NC(=O)C(=O)NCc2cccnc2)cc1OC,-6.15
19,COc1cc(/C=N/Nc2ccc(Cl)c(C(=O)O)c2)ccc1OC(=O)c1cccs1,5.49
